# Results reported in the supplement of paper PMC6555819.
# System: RXRa homodimer (NR concentration 180 nM)
# Experiment: PBM binding z-score (relative to random genomic background probes); higher = stronger binding; sequences stand for … in GC…GCGATTGACAGCGTAGAATGAAGG
# Method in brief: (§1)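 Probes were double-stranded and carried 34-nt variable regions with direct-repeat seeds, single-nucleotide variants, half-site ablations and random human genomic background sequences, printed on custom Agilent 4×180K protein-binding microarrays. Arrays were incubated 1 h with ligand-free nuclear receptor dimers in PBS pH 7.4, 2% milk, 0.02% Triton X-100, 1 mM DTT, 0.2 mg/mL BSA and 0.4 mg/ml salmon testes DNA. Antibodies against each partner (one per run) detected binding, and scanned fluorescence was regression-normalized. Binding z-scores use the random background probes as reference.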
row,Sequence,PBM binding z-score
1,CGAACGAGGGCATGTGTTGATAGCAAATGCCGAT,0.745
2,CCTCGGATGACAGAAGGTCAGAGCTGTCCGCTTT,2
3,GGAACGAGCGCAAGTTGATAGCAGAGTTTGATGG,-0.499
4,TTACCAAGTTGAGCTGAGGTCGTTGATCCAACTC,0.839
5,GCGACTGGGGCATCAGCAGGTTACCATGACTTAA,0.124
6,CCTAGTTGGTCAAGTTCACACACGCTATAGGTAC,2
7,ATCGAAAGGTCGACGAGGCGAGTATACACCGTTT,4.22
8,TAACCAAGGTGAGCTGAGGTCGTTGATCCAACTC,1.58
9,CTACCAAGGAGAACAAGGTCGTTGATTACTATTC,0.732
10,CCGACTCGGGCAGAAAGGTTACCATACCATCCGG,1.6
11,CCTACTGGGCCAAGGGCATTGATCAGTCAAAGCA,-0.4
12,CCGACTGGGGCACAGGTTACCATACTCAGTACGA,0.761
13,ACTAGCAGGCCAAGTTTGGGTCACGCAAACAAAG,1.71
14,CGAACTAGGTCAGTACAGGACAGTGAAGGATGAT,1.3
15,CCTCGGAGGACAGCAGGTCAGAGCTGTCCGCTTT,0.242
16,ATCTCTAGGTAAGACTCAGTACAGTGAAGAACGC,0.176
17,CCGACTGAGGCATAAGGTTACCATAAGCCAGCCC,0.885

# System: THRa:RXRa (NR concentration 90 nM, RXRa partner concentration 90 nM)
# Experiment: as above
# Method in brief: as §1
row,Sequence,PBM binding z-score
1,GCTCGGAGGACAAGGTCAGAGGTTTGTCCGTAGA,3.07
2,GGAACGAGGGCATTCAAGTTGATAGCATGGCGAT,3.52
3,CGTTACGGGTCACGAGGTTATAGCACGACGAGCG,3.95
4,AGTCAAAGTTCACTAGGTACCGTAAGATTCAGCT,1.65
5,GGAACGAGGGCAATCGAGTTGATAGCATGGCGAT,2.64
6,GGAGCGAGGGCATTCGAGTTGATAGCATGGCGAT,3.15
7,CTCGAAAGGACGTGCTCAGGTGAGTATACCAAAC,1.17
8,TCTCGGAGCACACGAAAGGTCAGAGCTCGACATC,2.41
9,TTACCAAGGTGAGCTGATGTCGTTGATCCAACTC,1.48
10,TTTAGTTGGTCACGGAGGTCACACACGACGGGTA,3.75
11,TCTAATTGGTCACGGAGGTCACACACGACGGGTA,3.73
12,TCGAGTAGGTTAGGGACATTCAGAATGGCGTCGA,2
13,TCTAGTTGGTCACAGGTCACACACTCGAAATGCG,2.96
14,TCTATTAGTTGATTAGGTCAACCGAAACAGCGGA,3.1
15,CGAACTAGGTCATCCAGGACAGTGGATACATTGA,3.74
16,TCGAGTAGGTTAAGGGCATTCAGAATGGCGTCGA,2.16
17,CGTCCAAGGTCAGAAAGGTCAGTGAATGCCGAGT,4.14
18,AGAATGAGGTTATTAAGATCAGGAAATTGCGGTC,2.06
19,CAAACTAGGTCATTGACAGGACAGTGAATAGTAA,2.91
20,TCTGCTCGGTCAACGATGGTCAGCTAATCTGCTA,0.269

row,Sequence,PBM binding z-score
1,CCGACTGGTGCAAGGTTACCATAACGCACAGCCA,1.08
2,GCTGCTAGGTCAACTGATGGTCAGCTTAAGCTCG,3.07
3,CGAACGAGGGCATGTGTTGATAGCAAATGCCGAT,1.03
4,CCTCGGATGACAGAAGGTCAGAGCTGTCCGCTTT,1.95
5,GGAACGAGCGCAAGTTGATAGCAGAGTTTGATGG,-1.01
6,TTACCAAGTTGAGCTGAGGTCGTTGATCCAACTC,4.34
7,GCGACTGGGGCATCAGCAGGTTACCATGACTTAA,0.654
8,CCTAGTTGGTCAAGTTCACACACGCTATAGGTAC,2.12
9,ATCGAAAGGTCGACGAGGCGAGTATACACCGTTT,2.48
10,TAACCAAGGTGAGCTGAGGTCGTTGATCCAACTC,4.65
11,CTACCAAGGAGAACAAGGTCGTTGATTACTATTC,1.87
12,CCGACTCGGGCAGAAAGGTTACCATACCATCCGG,1.01
13,CCTACTGGGCCAAGGGCATTGATCAGTCAAAGCA,0.178
14,CCGACTGGGGCACAGGTTACCATACTCAGTACGA,0.272
15,ACTAGCAGGCCAAGTTTGGGTCACGCAAACAAAG,3.3
16,CGAACTAGGTCAGTACAGGACAGTGAAGGATGAT,3.38
17,CCTCGGAGGACAGCAGGTCAGAGCTGTCCGCTTT,1.74
18,ATCTCTAGGTAAGACTCAGTACAGTGAAGAACGC,0.369
19,CCGACTGAGGCATAAGGTTACCATAAGCCAGCCC,2.07
